The experiment can be described thus: p53 small molecule agonists, cell-based qHTS assay with rat liver microsomes (AID 1963578). As to conditions: HCT-116 p53RE-bla, beta-lactamase ratio, 16 h; series mostly up to 66 µM. Summed up: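 Metabolic activation is supplied by rat liver microsomes with NADPH (each 0.5 mg/mL final). p53RE-bla cells incubate with compound 16 h at 37 C; reporter activity is measured by LiveBLAzer fluorescence.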

Molecules are shown by their SMILES. Records with an inconclusive call do not appear. A call without a number means that no potency is given here. Calls of active or inactive are those of the source. The call rests on the fitted dose curve.

As to `C=CC(=O)OCCCC`, the Potency result is “inactive”.

For the compound `CCCCC(CC)COC(=O)/C=C/c1ccc(OC)cc1` (stereo not given), the Potency result was “inactive”.

As for `COC(=O)[C@H]1[C@H]2C[C@@H]3c4[nH]c5cc(OC)ccc5c4CCN3C[C@H]2C[C@@H](OC(=O)c2cc(OC)c(OC)c(OC)c2)[C@@H]1OC`, the Potency result is “inactive”.

For `CCCCCC(N)=O`, the Potency result was “inactive”.

For the compound `CCOC(=O)C(C#N)=C(c1ccccc1)c1ccccc1`, the Potency entry is “inactive”.

As to `CC(=O)C(=O)O`, the Potency result is “inactive”.

With `COC(=O)CC(=O)OC`, the Potency result was “inactive”.

`CCNC(=S)NCC`: the Potency entry was “inactive”.

Take `CCC(C)(C)C(=O)O[C@H]1C[C@@H](C)C=C2C=C[C@H](C)[C@H](CC[C@@H]3C[C@@H](O)CC(=O)O3)[C@H]21`: the Potency result is “inactive”.

As to `O=[N+]([O-])C(CO)(CO)CO`, the Potency result is “inactive”.

On to `CCOC(=O)/C=C\C(=O)OCC`, for which the Potency entry was “inactive”.

For the compound `Clc1ccccn1`, the Potency result is “inactive”.

Consider `CC#C[C@]1(O)CC[C@H]2[C@@H]3CCC4=CC(=O)CCC4=C3[C@@H](c3ccc(N(C)C)cc3)C[C@@]21C`, for which the Potency entry was “inactive”.

As to `CCCCCCCCCCCCCC(=O)O`, the Potency result was “inactive”.

With `O=[N+]([O-])c1cccc(Cl)c1`, the Potency result is “inactive”.

On to `Nc1cccc(C(F)(F)F)c1`, for which the Potency result was “inactive”.

Consider `CN(N=O)C(=O)N[C@@H]1[C@@H](O)[C@H](O)[C@@H](CO)O[C@@H]1O`, for which the Potency result is “inactive”.

`Cc1c(C(N)=O)cc([N+](=O)[O-])cc1[N+](=O)[O-]`: the Potency result is “inactive”.

Regarding `CCCCOCCOCCSC#N`, the Potency result was “inactive”.

Turning to `CC(C)(C)NC(=O)[C@H]1CC[C@H]2[C@@H]3CC[C@H]4NC(=O)C=C[C@]4(C)[C@H]3CC[C@]12C`, the Potency entry is “inactive”.

Turning to `CC(=O)c1ccccc1`, the Potency entry is “inactive”.

For `COC(=O)c1ccccc1`, the Potency entry is “inactive”.

Turning to `CC(=O)O[C@]1(C(C)=O)CC[C@H]2[C@@H]3C[C@H](C)C4=CC(=O)CC[C@]4(C)[C@H]3CC[C@@]21C`, the Potency entry was “inactive”.

In the case of `NC(=O)NC(N)=O`, the Potency entry is “inactive”.

For the compound `CCCCOCCOC(=O)c1ccccc1C(=O)OCCOCCCC`, the Potency entry is “inactive”.

Source of the values: PubChem BioAssay (Tox21).
